# Screens: PubChem, several laboratories
# Only some compounds are listed: those with a hit (about 7.9% of all), similar ones and a draw of the others.
# Her2 expr inh: lowers expression of human Her2 kinase. SKBR-3 HER2 protein level, AlphaScreen, 18-24 h; stronger effect = lower value. HER2 level % of control, % at 10 µM. 65,000 tested, 0.69% active;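 active means HER2 level under 5% of the carrier-only control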
# M1 agonist: M1 muscarinic receptor agonism | CHO-M1 cells, Fluo-4 calcium fluorescence, agonist mode; stronger effect = higher value | B-score at 10 µM | AID 626 | 64,000 tested, 3% active;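 active means fluorescence rise, raw or as B-score row- and column-corrected plate score, outside the 99.7% band of its plate's samples, either direction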
# M1 antagonist: blocks the rat M1 muscarinic receptor response to acetylcholine; CHO-M1 cells, Fluo-4 calcium, ACh EC80 antagonist mode; stronger effect = lower value; P08482; 64,000 tested, 3.4% active; B-score at 10 µM;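 active means calcium fluorescence response, raw or row-and-column corrected B-score, differing from the plate sample mean either way at a set confidence level, mostly lower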
# PLAP act: human PLAP activation; P05187; purified PLAP enzyme, luminescent substrate read-out; stronger effect = higher value; activation fold at 20 µM; 96,000 tested, 1.2% active; in the data active means activation fold above about 2
# Target sequence (P05187 whole entry, looked up): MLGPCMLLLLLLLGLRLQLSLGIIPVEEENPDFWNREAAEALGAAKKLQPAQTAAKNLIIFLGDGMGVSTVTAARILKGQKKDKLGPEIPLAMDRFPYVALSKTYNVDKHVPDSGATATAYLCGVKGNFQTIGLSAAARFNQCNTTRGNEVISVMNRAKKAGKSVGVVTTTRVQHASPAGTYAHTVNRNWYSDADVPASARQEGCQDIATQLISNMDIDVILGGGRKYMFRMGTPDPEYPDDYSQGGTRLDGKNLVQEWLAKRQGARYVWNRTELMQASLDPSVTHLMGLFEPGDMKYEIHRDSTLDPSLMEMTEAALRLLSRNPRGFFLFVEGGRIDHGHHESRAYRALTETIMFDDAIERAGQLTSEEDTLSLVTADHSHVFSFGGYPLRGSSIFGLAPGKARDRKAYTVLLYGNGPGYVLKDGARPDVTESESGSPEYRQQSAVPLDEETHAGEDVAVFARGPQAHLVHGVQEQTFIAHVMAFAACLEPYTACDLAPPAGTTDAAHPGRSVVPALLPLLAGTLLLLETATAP
# Cav3 T inh: human Cav3.2 channel inhibition, primary screen | O95180 | 100,000 tested, 4% active | B-score at 10 µM | AID 449739 | Cav3.2-expressing cells, Fluo-4 calcium fluorescence FDSS; stronger effect = lower value;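 active means single-dose well whose peak fluorescence ratio is a statistical outlier from its plate by either plate-standardised score or position-corrected B-score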
# M1 antag confirm: confirmation of rat M1 muscarinic receptor antagonists | shares compounds with M1 antagonist | AID 677 | calcium response (max-min fluorescence) at 10 µM | CHO-M1 cells, Fluo-4 calcium, ACh EC80 antagonism; stronger effect = lower value | 1,700 tested, 43% active;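 active means calcium response below the same-plate mean of wells given acetylcholine alone at its 80%-effect dose, minus 3 SD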
# mGluR4 antag: mGluR4 (human) activity, M1 antagonist secondary assay; CHO-mGluR4 calcium flux, Fluo-4 fluorescence, glutamate EC80; stronger effect = lower value; fluorescence response (max-min) at 10 µM; shares compounds with M1 antagonist; 1,700 tested, 0.9% active;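 active means fluorescence response below the plate's average for near-maximal glutamate wells, less 3 SD of those wells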;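 further: raw unnormalized fluorescence span taken in the window right after glutamate addition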
# Numbers stand for hits; n = inactive; x = no result given.
SMILES,Her2 expr inh,M1 agonist,M1 antagonist,PLAP act,Cav3 T inh,M1 antag confirm,mGluR4 antag
CCN(C#N)c1nc(NC(C)C)nc(NC(C)C)n1,n,n,-3.47,n,n,n,n
CCc1nc2ccc(C)cc2c(C(=O)NC2CCCCC2C)c1C (centres undefined),x,x,x,n,n,x,x
O=c1[nH]c2cc3c(cc2cc1CN(CC1CCCO1)S(=O)(=O)c1ccccc1)OCCO3 (centres undefined),n,n,n,n,n,x,x
Cc1cc(Oc2ccccc2)nc2ccc(O)cc12,n,n,n,n,x,x,x
O=C(Nc1ccc2c(c1)OCO2)C1CCN(Cc2cnn(-c3ccccc3)c2-n2cccc2)CC1,n,n,-2.06,2.9,-5.18,n,n
COc1ccc(Cl)cc1NC(=O)CN1CCC(n2nnc3cc(C)ccc32)CC1,n,n,n,n,n,x,x
COc1ccc(-c2oc(NC(=O)CCl)c(C#N)c2-c2ccc(OC)cc2)cc1,x,x,x,n,n,x,x
O=C(NC1CCN(Cc2ccccc2)CC1)C1CCN(c2nnc(-n3cccc3)s2)CC1,n,n,-1.3,n,n,278,n
COc1ccc(C2CC(C(F)(F)F)n3ncc(C(=O)O)c3N2)cc1OC (centres undefined),n,n,-3.1,n,n,n,n
O=C(NC1CCCCC1)c1noc2c1CCCCC2,n,n,-1.9,n,n,n,n
CS(=O)(=O)N(CC(=O)NCc1cccnc1)Cc1ccc(Cl)cc1,n,n,n,n,n,x,x
Cn1c(SC2C(=O)CC(C)(C)CC2=O)nnc1-c1ccco1,n,n,-12.3,n,n,n,n
CCOC(=O)C1=C(c2ccccc2)NC(=O)NC1c1ccc(N(C)C)cc1 (centres undefined),n,n,n,n,n,x,x
C=C(C)CSc1nnc(-c2ccccc2)n1N,n,n,n,n,x,x,x
COc1cc(C(=O)N2CCN(C(=O)C3CC3)CC2)cc(OC)c1OC,n,n,-3.09,n,n,543,n
O=C(CSc1ccccc1)N1CCN(c2ccccc2)CC1,n,n,n,x,n,x,x
Cc1nnc(Sc2c(N)n(C)c(=O)n(C)c2=O)s1,x,x,x,n,n,x,x
CC1(c2nnc(Cc3ccccc3)o2)CC(c2c(Cl)cccc2Cl)=NO1 (centres undefined),x,x,x,x,n,x,x
CN1C(=O)c2c(sc3c2CCCC3)NC1c1ccccc1O (centres undefined),n,n,-2.68,n,n,n,n
COc1ccc(OC)c(S(=O)(=O)N2CCN(C34CC5CC(CC(C5)C3)C4)CC2)c1,n,n,-4.6,n,n,477,n
Cc1csc(SCC(=O)Nc2ccccn2)n1,n,n,n,n,n,x,x
CN(CCC#N)C(=O)COC(=O)c1ccc(Cl)c(S(N)(=O)=O)c1,n,n,-12,n,n,n,n
CCSCc1nnc(SCC(=O)Nc2nc3ccccc3s2)n1C,n,n,n,n,n,x,x
O=C(NCc1cccnc1)NC1(C(F)(F)F)Oc2ccc(Cl)cc2O1 (centres undefined),n,n,-1.58,n,n,410,n
O=C(OCCN1CCOCC1)C(c1ccccc1)c1ccccc1,n,n,n,n,n,x,x
SMILES,Her2 expr inh,M1 agonist,M1 antagonist,PLAP act,Cav3 T inh,M1 antag confirm,mGluR4 antag
O=C(Nc1cnc2ccccn2c1=O)c1ccc(Cl)cc1,x,x,x,n,n,x,x
O=C(c1cc(-c2ccccc2)nn1CC1CC(c2cccnc2)=NO1)N1CCOCC1 (centres undefined),x,x,x,x,n,x,x
CN1CCN(CC(=O)N2c3ccccc3C(=O)Nc3cccnc32)CC1,n,x,x,x,x,x,n
COc1cc(-c2nc(S(=O)(=O)c3ccc(C)cc3)c(N3CCOCC3)o2)cc(OC)c1OC,n,n,-13.1,n,x,n,n
COc1ccc(-c2noc(-c3cc(C)cc(C)c3)n2)cc1OC,n,n,-3.05,n,n,468,n
O=C(NC1CCN(Cc2ccccc2)CC1)C1CCCN(c2nnc(-n3cccc3)s2)C1 (centres undefined),n,n,-3.3,n,n,260,n
CN1CCC(N(C)CC(=O)Nc2cccc(Oc3ccccc3)c2)CC1,n,n,-2.8,n,n,454,n
CC(CCN(C)C)OC(=O)c1ccc(C(C)c2ccccc2)o1 (centres undefined),n,n,-4.4,n,n,349,n
O=C(Oc1ccc(OC(=O)N2CCCCC2)cc1)c1ccccc1,n,n,-2.9,n,n,237,n
CCOC(=O)N1CCN(C(=O)c2ccc3c(=O)n(CCc4ccccc4)c(=O)[nH]c3c2)CC1,n,n,-5.1,n,n,296,n
Cc1ccc2c(CC(=O)OCn3nnc4ccccc4c3=O)coc2c1,n,n,-4.92,n,n,323,n
CCn1c(CNc2ccc(F)cc2)nnc1SCCN1CCCCC1,n,n,-3.27,n,n,570,n
N#C/C(=C1/CCCCCN1)c1nc2ccccc2[nH]1,n,n,n,n,n,x,x
Cc1cc(C)n(S(=O)(=O)c2ccc(C(C)(C)C)cc2)n1,n,n,-8.7,n,n,20,n
COc1cc(CNCCO)cc(Br)c1OCc1cccs1,x,x,x,n,n,x,x
CCN1CCN(CCCNC(=O)c2cc3cc4ccc(OC)cc4nc3o2)CC1,n,n,-3.88,n,n,n,n
O=C(CN1C2=NCCN2c2ccccc21)C12CC3CC(CC(C3)C1)C2,n,n,-9.3,n,n,337,n
CCN(CC)CCOC(=O)c1c(C)oc2ccc(OC)cc12,n,n,-14.3,n,n,98.4,n
COc1ccc(N2CCN(CC(=O)Nc3cc(C)on3)CC2)cc1,n,n,n,n,n,x,x
Cc1ccc(-n2ncc3c(NCC4CCCO4)ncnc32)c(C)c1 (centres undefined),n,n,-3.6,n,n,n,n
CC1CCN(CCCNC(=O)c2coc3nc4ccccc4nc23)CC1,n,n,-4.84,n,n,390,n
CN1CCc2c(sc3ncn4nc(-c5ccccc5O)nc4c23)C1,n,n,-3.7,n,x,353,n
CC(C)C[C@H](NC(=O)OC(C)(C)C)c1nnc(SCC(=O)Nc2ccc(Br)cc2)o1,n,n,-3.1,n,-6.5,n,n
Cc1csc(NC(=O)CSc2nnc(-c3ccncc3)n2C)n1,n,n,n,n,n,x,x
Cn1c(CCN2CCCCC2)nc2cc(NS(=O)(=O)c3ccc(F)cc3)ccc21,n,n,-1.82,n,n,474,n
Cn1nc(C(F)(F)F)c(C(=O)Nc2ccc(F)cc2F)c1Sc1ccc(C(F)(F)F)cc1,x,x,x,n,n,x,x
COc1ccc(-c2nn(C)c3sc(C(=O)NCc4ccco4)cc23)cc1OC,n,n,n,n,n,x,x
COC(=O)c1ccccc1NC(=O)c1cc(-c2cccs2)on1,n,n,-2.59,n,n,n,n
CCCCN(CC)CCCNC(=O)c1cc2cc3ccc(OC)cc3nc2o1,n,n,-4.75,n,n,n,n
